Test results reported in PubChem BioAssay AID493131 (Broad Institute, 2011).
Out of some 340,000 compounds screened, about 3,300 (0.97%) were called active. The list comes from a sample in which actives are over-represented; it also holds similar structures and randomly drawn compounds. Values without a mark were called inactive.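 How the source made its calls: active means mean activation above about 17%, with every replicate also reaching it (limit read from the data, passing the limit was not always enough); inconclusive means only one of the two conditions met; inactive means the rest.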

Molecular target: Protein FosB (Mus musculus) (UniProt P13346)
Assay: activators of delta FosB homodimer, primary screen, biochemical, fluorescence polarization, TAMRA-CDK5 oligo, single point (AID 493131);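 further: fluorescence polarization rise as delta FosB binds a TAMRA Cdk5 AP-1 oligo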
Details: purified delta FosB, at 25 µM, stronger effect = higher value, percent of positive-control signal above neutral wells

Chain of Protein FosB (Mus musculus) (P13346 whole entry, looked up): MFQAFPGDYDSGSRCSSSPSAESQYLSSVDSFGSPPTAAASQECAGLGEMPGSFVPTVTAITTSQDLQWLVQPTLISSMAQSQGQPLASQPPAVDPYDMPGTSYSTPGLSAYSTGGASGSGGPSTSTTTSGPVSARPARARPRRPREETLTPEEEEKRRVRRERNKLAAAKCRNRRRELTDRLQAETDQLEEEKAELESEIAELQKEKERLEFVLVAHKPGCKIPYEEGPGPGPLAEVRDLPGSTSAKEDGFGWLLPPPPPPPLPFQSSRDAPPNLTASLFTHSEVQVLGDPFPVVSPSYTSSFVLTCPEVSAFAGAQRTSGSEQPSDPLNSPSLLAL

| SMILES | activation |
| --- | --- |
| CC(C)=C1C2CCC1C1C(=O)N(NC(=O)c3ccco3)C(=O)C21 (stereo not drawn) | 5.44% |
| Cc1cccc(Nc2nc(NCCO)nc(N3CCCC3)n2)c1 | 2.75% |
| CC(C)Nc1ccc(-n2nc3ccccc3[n+]2[O-])cc1 | -2.96% |
| Cc1ccc(OCC(=O)Nc2ccccc2C(=O)NC2CC2)cc1C | 36.7% (active) |
| CC(=O)Nc1ccc(NC(=O)COc2ccccc2C(=O)Nc2cccc(Cl)c2Cl)cc1 | 26% (active) |
| CC1=C(C(=O)OCc2ccccc2)C(c2ccc(C(F)(F)F)cc2)NC(=O)N1CCCCCC(=O)O (stereo not drawn) | -6.43% |
| Cn1ccnc1SCC(=O)Nc1ccc2c(c1)OCCO2 | -4.18% |
| CCOc1cc2ccccc2cc1C(=O)Nc1ccccn1 | -0.935% |
| O=C(/C(=C/c1cccc(Cl)c1)c1nc2ccccc2[nH]1)c1ccccc1 | 0.879% |
| C=CCc1ccccc1OCC(O)CN1CCN(CCO)CC1 (stereo not drawn) | -2.68% |
| N#Cc1c(NC(=O)CSc2nc3ccccc3c(=O)n2Cc2ccco2)sc2c1CCCC2 | 6.6% |
| CCN(CC)CCNc1ccc(Cl)cc1[N+](=O)[O-] | 4.58% |
| O=C(Nc1ccc(S(=O)(=O)Nc2ccccn2)cc1)c1ccccc1 | -2.22% |
| COC(=O)CC1=NN(c2nc(C)cc(C)n2)C(=O)C1 | 0.664% |
| COc1cc(OC)cc(C(=O)NC(C(=O)N2CCC2)C(C)C)c1 (stereo not drawn) | 0.275% |
| CC(=O)c1cccc(-c2ccc(CN3C(CC(C)C)C(=O)N(Cc4cn(CC5CCCCC5)nn4)CCS3(=O)=O)cc2)c1 (stereo not drawn) | -19.5% |
| Cc1ccc(S(=O)(=O)N2CCC(Oc3ccc(-n4cnnn4)cc3)CC2)cc1 | 58.6% (active) |
| O=C(NN=Cc1ccccc1)c1ccccc1 | -3.35% |
| COc1ccc(CCNC(=O)c2nnc(CS(=O)(=O)c3ccccc3)o2)cc1OC | -8.02% |
| Cc1nnc(NC(=O)Nc2ccc(Cl)c(Cl)c2)s1 | 28.8% (active) |
| CN(CC(O)COc1ccc(S(=O)(=O)N2CCOCC2)cc1Cl)C1CCCCC1 (stereo not drawn) | -9.15% |

| SMILES | activation |
| --- | --- |
| CCOc1cc(NC(=O)c2ccccc2C(=O)O)c(OCC)cc1NC(=O)c1ccccc1F | -3.46% |
| CC(Oc1cc2oc(=O)c3c(c2cc1Cl)CCCC3)C(=O)NCc1ccncc1 (stereo not drawn) | -1.99% |
| O=C(COc1ccccc1Cl)Nc1ccccc1C(=O)NC1CC1 | -11.8% |
| O=C(CCc1ccccc1)Nc1ccc(NC(=O)C2CC2)nc1 | 4.2% |
| Cc1ccc2occ(/C=N/NC(=O)c3ccccc3C)c(=O)c2c1 | -9.18% |
| COc1ccc(C(=O)Nc2ccnn2C2CCN(Cc3ccncc3)CC2)cc1 | -4.76% |
| Cn1cccc1/C=C1\SC(=O)N(CC(=O)Nc2ccc(F)cc2)C1=O | 30.6% (active) |
| N#Cc1c(/N=C/N2CCCC2)oc(-c2ccccc2)c1-c1ccccc1 | -4.67% |
| CCc1ccccc1NC(=O)CN(C)C(=O)c1cc(C2CC2)nn1-c1ccccc1 | -9.06% |
| O=C(COC(=O)c1ccc(S(=O)(=O)N2CCc3ccccc3C2)cc1)NC(=O)NCc1ccco1 | 61.2% (active) |
| CCCOc1ccc(Cn2c(O)cc(=O)[nH]c2=O)cc1 | 3.75% |
| Oc1ccc(C2Nc3cccc4cccc(c34)N2)cc1 | 58.9% (active) |
| O=C(Nc1nnc(C2COc3ccccc3O2)o1)c1ccc(F)cc1 (stereo not drawn) | 1.05% |
| O=C(N/N=C/c1cccc(Br)c1)c1ccc(N2CCCC2=O)cc1 | 86.6% (active) |
| C=CCn1c(=NC(=O)c2ccc(S(=O)(=O)N3CCCC3)cc2)sc2cc(NC(C)=O)ccc21 | 50.4% (active) |
| COC(=O)c1ccc(C23CC4(C2)[C@H](CN(Cc2cccnc2)[C@@H]4c2ccccc2)C3c2ccc(Cl)nc2)cc1 (stereo partly drawn) | 23.5% (active) |
| O=C(Cn1cnc2c(nnn2Cc2ccc(F)cc2)c1=O)NCc1ccc2c(c1)OCO2 | 17.6% (active) |
| Cc1cccc(C)c1NC(=O)c1ccc(CN2CCc3ccccc3C2)cc1 | 5.39% |
| O=C1c2cccc3cccc(c23)C(=O)N1CCCCCc1n[nH]c(=S)o1 | -2.23% |
| COc1ccc(CCN2C(=O)CC(N3CCC(C(N)=O)CC3)C2=O)cc1OC (stereo not drawn) | -2.97% |
| Cc1cc(C)c(C#N)c(SCC(=O)Nc2ccccc2)n1 | 3.54% |

| SMILES | activation |
| --- | --- |
| COc1ccc(C(CNC(=O)c2ccc(S(=O)(=O)Nc3ccccc3F)cc2)N(C)C)cc1 (stereo not drawn) | 1.38% |
| C=CCNC(=O)/C=C/c1ccc(C(C)C)cc1 | -5.28% |
| Cc1cccc(C)c1NC(=S)N(Cc1cccnc1)Cc1ccccc1Cl | 2.24% |
| CC(=O)N1CCN(CC(c2ccccc2)c2ccccc2)CC1 | 1.45% |
| COc1ccc(S(=O)(=O)N(C)CC(=O)Nc2ccc3c(c2)OCCO3)cc1OC | -3.7% |
| CC(=O)Nc1ccc(S(=O)(=O)N2CCN(CCCOc3cc(C)ccc3C)CC2)cc1 | 0.131% |
| O=C(CN(C(=O)CCC(=O)Nc1nccs1)c1ccc(F)cc1)NCc1ccc2c(c1)OCO2 | 6.39% |
| CCN(CC)C(=O)C(=O)c1cn(CC(=O)NCc2ccc3c(c2)OCO3)c2ccccc12 | -0.7% |
| Cc1ccc(OCc2cc(C(=O)N(C)CCn3ccnc3C)no2)cc1C | -7.77% |
| CC12CN(Cc3ccccc3)CC(C)(CN(Cc3ccccc3)C1)C2=NO | -1.53% |
| Cc1n[nH]c(=O)c2c1nnn2Cc1ccc(F)cc1 | 0.186% |
| CN(C)CCN(C(=O)CN1C(=O)c2ccccc2C1=O)c1nc2cc3c(cc2s1)OCCO3 | 38% (active) |
| CCOC(=O)CNC(=O)CSc1nnc(-c2cccc(OC)c2)n1CC | -2.27% |
| CC(=O)Nc1ccc(S(=O)(=O)NCC(=O)OCc2cc(=O)oc3ccc4ccccc4c23)cc1 | 38.6% (active) |
| COc1ccc2sc(-c3ccc(N(C)C)cc3)c(-c3ccc4cc[nH]c4c3)c2c1 | -4.04% |
| Cn1c(=O)c2ccccc2n(CC(=O)Nc2ccc3c(c2)OCCO3)c1=O | 5.57% |
| Cc1ccc(NC(=O)Cn2nnc(C(=O)NCc3ccco3)c2N)c(C)c1 | 14.6% |
| CCC1=C(OC(=O)N(CC)CC)N2C(=O)OC(=NCCc3c[nH]c4ccccc34)[C@]2(C)[C@H]2C1=CC[C@H]1C(=O)N(CC)C(=O)[C@H]12 | -18.3% |
| O=C(NCCCN1CCOCC1)c1cc2c(s1)CCC2 | -3.83% |
| COc1ccccc1C(=O)NCC(=O)OCC(=O)Nc1nnc(-c2ccccc2)o1 | 0.87% |
| O=C(COc1ccccc1)Nc1ccc(F)cc1 | -2.09% |

| SMILES | activation |
| --- | --- |
| COC(=O)c1sc2ncccc2c1OCc1ccc(Cl)cc1Cl | 17% (active) |
| COc1cccc(/C=C2/SC(=S)N(CC(=O)NC3C=CS(=O)(=O)C3)C2=O)c1 (stereo not drawn) | 35.9% (active) |
| Cc1ccc(S(=O)(=O)N2CCN(C(=O)COC(=O)c3c(C)cc(C)cc3C)CC2)c(C)c1 | -5.88% |
| CCOc1ccc(OCC(=O)Nc2c3c(nn2C(C)(C)C)CS(=O)(=O)C3)cc1 | -1.81% |
| N#CCCN1CCN(S(=O)(=O)c2ccc(S(=O)(=O)NC3CCCCC3)cc2)CC1 | -3.88% |
| Cc1ccc(-c2cc(C(=O)N/N=C/C=C/c3ccccc3)n[nH]2)o1 | 23.5% (active) |
| CC(Sc1nc(-c2ccccc2)cc(C(F)(F)F)n1)C(=O)Nc1ccc2c(c1)OCO2 (stereo not drawn) | 30.4% (active) |
| C#Cc1ccc([C@@H]2C=C(C(=O)O)O[C@H](OCCCCO)C2)cc1 | -5.67% |
| CCOC(=O)C1=C(COC(=O)[C@H](C)NS(=O)(=O)c2ccccc2F)NC(=O)NC1C (stereo partly drawn) | -4.67% |
| O=C(O)c1ccc(S(=O)(=O)c2ccccc2)s1 | 0.96% |
| O=C(CN(Cc1ccccc1)C(=O)CCC(=O)Nc1ccccn1)NCCc1ccccc1 | -12.5% |
| Cc1cccc([C@@H]2[C@@H]3C(=O)N(Cc4ccccc4)C(=O)[C@@H]3[C@]3(Cc4ccc(Cl)cc4)C(=O)N(c4cccc(Cl)c4)C(=O)N23)c1 | -7.94% |
| CCCSc1nc2sc3c(c2c(=O)n1-c1ccc(OC)cc1)CCN(C)C3 | -14.7% |
| COc1ccc(CNC(=O)C(C)n2nc(C)c3c(C)n(-c4ccccc4)nc3c2=O)c(OC)c1 (stereo not drawn) | -16.4% |
| COc1ccc(NC(=O)c2ccc(C#CC(C)(C)O)cc2)cc1 | -5.48% |
| COc1ccc(/C=N/NC(=O)c2ccncc2)cc1CN1CCCc2ccccc21 | -19.4% |
| CSCCC(NC(=O)COc1ccccc1)C(=O)N(C)CC(=O)Nc1ccc(C)cc1 (stereo not drawn) | -10.6% |
| Cc1ccc2nc(N(CCN(C)C)C(=O)C3=COCCO3)sc2c1 | -2.06% |
| Cc1ccc(-n2c(SCC(=O)Nc3ccc4c(c3)OCO4)nnc2-c2ccccn2)cc1 | -2.46% |
| COc1ccc(C2CC(c3cccs3)Nc3nnnn32)cc1 (stereo not drawn) | -5.14% |
